Data on twelve molecules can be found in PubChem BioAssay (NCI).

Test systems include HCT-15 colon; HT29 colon; SNB-75 CNS; SNB-19 CNS; U251 CNS; PC-3 prostate; SK-MEL-5 melanoma; UACC-62 melanoma; LOX IMVI melanoma; SK-MEL-28 melanoma.
Common to all, as to assay: NCI-60 one-dose screen, 48 h (100 = growth as untreated, 0 = no growth, -100 = all killed)
What all share (conditions): 10 µM unless noted

The structures appear in SMILES notation. About 83,000 compounds went through this panel and 20% of them were active in at least one assay; those are over-represented in the sample as a whole.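 Note: values are percent growth. 100 is the growth of untreated cells, values between 100 and 0 indicate rising inhibition; between -100 and 0 indicates cell death.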 A number with no mark means an inactive call. The source made the active and inactive calls. Rule for the calls: active = growth percent below 10; inactive = the rest.

Take `CCOC(=O)c1c(C)nc2c(c1N)/C(=C/c1cccs1)C(=O)N2c1ccc(OC)cc1`: the growth is 72.8% in the experiment with HCT-15 colon; 51.3% in the experiment with HT29 colon; 30.6% in the experiment on SNB-75 CNS; 42.2% in the experiment with SNB-19 CNS; 12.4% in the experiment with U251 CNS; 35% in the experiment on PC-3 prostate. Besides, the growth in the experiment on SK-MEL-5 melanoma was 45.7%; with UACC-62 melanoma, 38.3%; in the experiment with LOX IMVI melanoma, 37.6%; in the experiment on SK-MEL-28 melanoma, 37%.

As for `CC1(c2ccccc2Cl)NC(=O)NC1=O` (stereo not given), the growth in the experiment on HCT-15 colon was 99.2%; in the experiment on HT29 colon, 97.9%; in the experiment on SNB-75 CNS it was 88.1%; with SNB-19 CNS, 97.8%; in the experiment with U251 CNS, 96.7%; with PC-3 prostate it was 91.2%. In addition, the growth in the experiment with SK-MEL-5 melanoma is 101%; with UACC-62 melanoma, 95.5%; in the experiment with LOX IMVI melanoma it was 97.5%; in the experiment on SK-MEL-28 melanoma it was 105%.

Take `Cc1ccc(C(=O)/C(=C/c2ccc([N+](=O)[O-])cc2)S(=O)Cc2ccccc2)cc1` (stereo not given): the growth with HCT-15 colon was -8.82% (active); with HT29 colon it was -21% (active); in the experiment with SNB-75 CNS, 43.4%; in the experiment on SNB-19 CNS, 34.8%; with U251 CNS, 13.4%; in the experiment with PC-3 prostate, -0.822% (active). The growth with SK-MEL-5 melanoma was 37.8%; in the experiment on UACC-62 melanoma it was -54.9% (active); with LOX IMVI melanoma it was -82.1% (active); with SK-MEL-28 melanoma, 17.1%.

In the case of `CCCCc1n(Cc2ccc3ccccc3n2)cc[n+]1Cc1ccc2ccccc2c1`, the growth was 76.7% in the experiment on HCT-15 colon; -8.3% (active) in the experiment on HT29 colon; 15.7% in the experiment with SNB-75 CNS; 7.08% (active) in the experiment on SNB-19 CNS; 5.73% (active) in the experiment on U251 CNS; 1.01% (active) with PC-3 prostate. Further, the growth with SK-MEL-5 melanoma is -94.3% (active); in the experiment on UACC-62 melanoma it was -57.7% (active); with LOX IMVI melanoma, -26.5% (active); in the experiment on SK-MEL-28 melanoma, 0.554% (active).

Turning to `N#Cc1nc(-c2ccccc2)oc1S(=O)(=O)NCC(c1ccc(Cl)cc1)N1CCCCC1` (stereo not given), the growth is 35.3% with HCT-15 colon; 25.1% in the experiment on HT29 colon; 94% in the experiment on SNB-75 CNS; 88.1% in the experiment on SNB-19 CNS; 74.1% in the experiment with U251 CNS; 78.9% in the experiment on PC-3 prostate. In addition, the growth is 73.8% in the experiment on SK-MEL-5 melanoma, 80.2% with UACC-62 melanoma, 21.9% with LOX IMVI melanoma and 96.3% with SK-MEL-28 melanoma.

Consider `COC(=O)/C=C1\SC(=Nc2ccc(F)cc2)N(CCc2c[nH]c3ccccc23)C1=O`, for which the growth was 98.3% in the experiment on HCT-15 colon; 66.3% in the experiment on HT29 colon; 108% in the experiment on SNB-75 CNS; 103% with SNB-19 CNS; 98.2% with U251 CNS; 87.9% with PC-3 prostate. In addition, the growth with SK-MEL-5 melanoma was 99.5%; with UACC-62 melanoma, 82.6%; with LOX IMVI melanoma it was 90%; in the experiment with SK-MEL-28 melanoma, 112%.

Take `NS(=O)(=O)c1ccc(C2C3=C(CCCC3=O)OC3=C2C(=O)c2ccccc2C3=O)cc1` (stereo not given): the growth with HCT-15 colon is 2.23% (active); with HT29 colon, -29.3% (active); with SNB-75 CNS, -99.5% (active); in the experiment on SNB-19 CNS it was -1.37% (active); in the experiment with U251 CNS it was -86.7% (active); with PC-3 prostate, -1.42% (active). In addition, the growth in the experiment with SK-MEL-5 melanoma is -95.3% (active); in the experiment with UACC-62 melanoma, -59.7% (active); in the experiment with LOX IMVI melanoma it was -72.7% (active); with SK-MEL-28 melanoma, -57.5% (active).

For the molecule `CN(C)c1ccc(-c2ccc3[nH]c(=O)nc(-c4ccc(F)cc4)c3c2)cn1`, the growth in the experiment on HCT-15 colon is 33.2%; in the experiment with HT29 colon, 11%; in the experiment on SNB-75 CNS, 11.2%; in the experiment on SNB-19 CNS it was 36.2%; with U251 CNS it was 31.3%; in the experiment with PC-3 prostate, 41.7%. In addition, the growth is 20.3% in the experiment with SK-MEL-5 melanoma, 28.4% with UACC-62 melanoma, 41.3% with LOX IMVI melanoma and 69.2% with SK-MEL-28 melanoma.

Consider `NC(N)=NC(N)=Nc1cc2ccccc2c2ccccc12`, for which the growth in the experiment on HCT-15 colon was 57.8%; in the experiment with HT29 colon it was 12.6%; in the experiment with SNB-75 CNS it was 57.7%; in the experiment with SNB-19 CNS, 35.8%; in the experiment on U251 CNS, 33.8%; with PC-3 prostate, 24.4%. The growth in the experiment with SK-MEL-5 melanoma was 45.6%; with UACC-62 melanoma it was 43.6%; in the experiment on LOX IMVI melanoma, 16.5%; in the experiment with SK-MEL-28 melanoma it was 55.9%.

Consider `C=C(C)[C@@H]1CC[C@]2(C(=O)OCCOCCOCC[P+](c3ccccc3)(c3ccccc3)c3ccccc3)CC[C@]3(C)[C@H](CC[C@@H]4[C@@]5(C)CC[C@H](OC(C)=O)C(C)(C)[C@@H]5CC[C@]43C)[C@@H]12`, for which the growth in the experiment on HCT-15 colon is -81.3% (active); in the experiment on HT29 colon it was -88.5% (active); in the experiment on SNB-75 CNS it was -87.2% (active); in the experiment on SNB-19 CNS, -93.6% (active); in the experiment on U251 CNS it was -95.4% (active); in the experiment with PC-3 prostate, -90.2% (active). The growth in the experiment with SK-MEL-5 melanoma was -98.5% (active); with UACC-62 melanoma it was -86.5% (active); in the experiment with LOX IMVI melanoma, -93.2% (active); in the experiment with SK-MEL-28 melanoma, -86.7% (active).

On to `CCC[S@@](=O)c1ccc2nc(NC(=O)OC)[nH]c2c1`, for which the growth with HCT-15 colon is 68.3%; in the experiment with HT29 colon it was 62.5%; in the experiment on SNB-75 CNS it was 82.6%; with SNB-19 CNS, 87.6%; in the experiment with U251 CNS, 82.2%; with PC-3 prostate, 78.4%. Besides, the growth was 83.3% with SK-MEL-5 melanoma, 72.7% in the experiment with UACC-62 melanoma, 90.2% with LOX IMVI melanoma and 89.3% in the experiment with SK-MEL-28 melanoma.

Consider `Nc1ccc(C2=NN(C(=O)c3cc(-c4ccc(Cl)cc4)nc4ccccc34)C(c3ccccc3)C2)cc1` (stereo not given), for which the growth is 25.5% in the experiment on HCT-15 colon; 12.2% in the experiment on HT29 colon; 40.2% with SNB-75 CNS; 34.1% in the experiment on SNB-19 CNS; 40.1% with U251 CNS; 26.8% in the experiment on PC-3 prostate. Besides, the growth in the experiment on SK-MEL-5 melanoma was 25.9%; in the experiment on UACC-62 melanoma, 38.9%; in the experiment with LOX IMVI melanoma, 42.5%; in the experiment on SK-MEL-28 melanoma, 58.8%.
